A short description of experiment [1]: qHTS assay to identify small molecule agonists of H2AX (AID 1224845; active means well fitted activation curve with a large enough effect in the signal ratio in the repeat runs, not every such curve was filed as active; the % refers to the signal ratio; further: potency means the concentration at half of the fitted maximal effect). An outline of the steps: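 Wild-type CHO-K1 cells plated overnight, then exposed 3 hr at 37C to compounds at 15 concentrations (0.76% DMSO). Lysed, then HTRF anti-pH2AX(S139)-cryptate/anti-H2AX-d2 detection after 24 hr at room temperature; emissions 665 and 620 nm.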
(In general: Quantitative high-throughput screening tests each substance at several concentrations.)

A short description of experiment [2]: qHTS assay to identify small molecule agonists of the hypoxia (HIF-1) signaling pathway (AID 1224846; active means well fitted activation curve with a large enough effect in the signal ratio in the repeat runs, not every such curve was filed as active; the % refers to the signal ratio; further: on the % scale 0 is the no-effect control and ±100 the full control effect). An outline of the steps: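 Cell line: CellSensor HRE-bla ME-180; 2,000 cells/well; 0.5% dialyzed FBS; 5 h preincubation; DMSO compound pin transfer; 17 h, 37C, 5% CO2; CCF4-AM added; bla FRET signal scored for activation.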
Experiment [3] can be described thus: qHTS assay to identify small molecule agonists of H2AX - cell viability counter screen (AID 1224847; calls by dose curve; further: top concentration of the series differs between compounds; on the % scale 0 is the no-effect control and ±100 the full control effect; nearly all actives have a fitted effect of over 30% in size). An outline of the steps: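 Compounds tested at 15 concentrations were incubated 3 hr at 37C with wild-type CHO-K1 cells; cellular ATP-based luminescence (CellTiter-Glo) indicated viability.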
Experiment [4] in a line: qHTS RealTime-Glo MT Cell Viability Assay in HepG2 cells - 24 hour (AID 1224867). Further: on the % scale 0 is the no-effect control and ±100 the full control effect; nearly all actives have a fitted effect of over 50% in size. An outline of the steps: (§1)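 Cells + NanoLuc/prosubstrate dispensed (600 cells/well) → 5 h at 37 C/5% CO2 → compounds in DMSO transferred → 40 h incubation at 37 C, luminescence read at 0, 8, 16, 24, 32, 40 h.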
Experiment [5] can be described thus: qHTS RealTime-Glo MT Cell Viability Assay in HEK293 cells - 32 hour (AID 1224868). Further: nearly all actives have a fitted effect of over 50% in size. Further: potency means the concentration at half of the fitted maximal effect. A digest of the protocol:
(§2)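 Tox21 10K qHTS, HEK293, 600 cells/well, RealTime-Glo reagent co-dispensed with cells; 5 h preincubation, compound by pintool, 37 C, luminescence at 0–40 h.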

Experiment [6] can be described thus: A CellTox Green Cytotoxicity Assay to monitor cytotoxicity in HEK293 cells - 0 hour (AID 1224869). Further: on the % scale 0 is the no-effect control and ±100 the full control effect; nearly all actives have a fitted effect of over 50% in size. An outline of the steps:
(§3)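 Nonlytic real-time cytotoxicity: HEK293 + CellTox Green reagent plated, 5 h preincubation, pintool compound addition (23 nL in DMSO), 37 C for 40 h, fluorescence measured at successive time points.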

Experiment [7] is described as follows: qHTS RealTime-Glo MT Cell Viability Assay in HepG2 cells - 40 hour (AID 1224870). Further: on the % scale 0 is the no-effect control and ±100 the full control effect; nearly all actives have a fitted effect of over 50% in size. An outline of the steps:
(§4)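 HepG2 cells mixed with RealTime-Glo MT reagents (NanoLuc plus cell-permeant prosubstrate) were seeded at 600 cells/well, incubated 5 h at 37 C/5% CO2, then pinned with compounds in DMSO; nonlytic luminescence tracked viability during 40 h treatment.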

Experiment [8] is described as follows: A CellTox Green Cytotoxicity Assay to monitor cytotoxicity in HEK293 cells - 40 hour (AID 1224871). Further: on the % scale 0 is the no-effect control and ±100 the full control effect; nearly all actives have a fitted effect of over 45% in size. An outline of the steps: as §3
Experiment [9] can be described thus: qHTS RealTime-Glo MT Cell Viability Assay in HEK293 cells - 16 hour (AID 1224872). A digest of the protocol: as §2
The nature of experiment [10]: qHTS RealTime-Glo MT Cell Viability Assay in HEK293 cells - 40 hour (AID 1224874). Further: nearly all actives have a fitted effect of over 50% in size. Further: potency means the concentration at half of the fitted maximal effect. On max response: on the % scale 0 is the no-effect control and ±100 the full control effect. To be noted: RealTime-Glo luminescence; max response: active compounds read low. An outline of the steps: (§5)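 Cells were seeded together with NanoLuc luciferase and a prosubstrate that viable cells reduce to a luciferase substrate. After a 5 h incubation at 37 C/5% CO2, compounds were added and luminescence was measured repeatedly during 40 h of treatment.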

The nature of experiment [11]: A CellTox Green Cytotoxicity Assay to monitor cytotoxicity in HEK293 cells - 24 hour (AID 1224875). Further: on the % scale 0 is the no-effect control and ±100 the full control effect; nearly all actives have a fitted effect of over 45% in size. A digest of the protocol: as §3
The nature of experiment [12]: qHTS RealTime-Glo MT Cell Viability Assay in HepG2 cells - 32 hour (AID 1224877). Further: on the % scale 0 is the no-effect control and ±100 the full control effect; nearly all actives have a fitted effect of over 55% in size. A digest of the protocol:
as §1

A short description of experiment [13]: A CellTox Green Cytotoxicity Assay to monitor cytotoxicity in HepG2 cells - 24 hour (AID 1224878). Further: on the % scale 0 is the no-effect control and ±100 the full control effect; nearly all actives have a fitted effect of over 45% in size. An outline of the steps: (§6)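 Read-out is fluorescence of a cyanine dye excluded from live cells that stains DNA of dead HepG2 cells, with signal proportional to cytotoxicity. Plates were read at 0, 8, 16, 24, 32 and 40 h after compound addition.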
Experiment [14] in a line: A CellTox Green Cytotoxicity Assay to monitor cytotoxicity in HepG2 cells - 40 hour (AID 1224879). Further: on the % scale 0 is the no-effect control and ±100 the full control effect; nearly all actives have a fitted effect of over 40% in size. An outline of the steps: as §6
Experiment [15] in a line: A CellTox Green Cytotoxicity Assay to monitor cytotoxicity in HEK293 cells - 32 hour (AID 1224881). Further: on the % scale 0 is the no-effect control and ±100 the full control effect; nearly all actives have a fitted effect of over 40% in size. A digest of the protocol:
as §3

The nature of experiment [16]: qHTS RealTime-Glo MT Cell Viability Assay in HepG2 cells - 8 hour (AID 1224873). Further: on the % scale 0 is the no-effect control and ±100 the full control effect; nearly all actives have a fitted effect of over 55% in size. A digest of the protocol:
as §4

The nature of experiment [17]: A CellTox Green Cytotoxicity Assay to monitor cytotoxicity in HepG2 cells - 16 hour (AID 1224876). Further: on the % scale 0 is the no-effect control and ±100 the full control effect; nearly all actives have a fitted effect of over 45% in size. A digest of the protocol:
as §6

The nature of experiment [18]: qHTS RealTime-Glo MT Cell Viability Assay in HEK293 cells - 0 hour (AID 1224880). An outline of the steps:
as §5

A short description of experiment [19]: qHTS assay to identify small molecule antagonists of the estrogen related receptor (ERR) signaling pathway from Tox21 library (AID 1224848). An outline of the steps: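 Cells: ERR line, 2,000/well; 6 h preincubation 37 C/5% CO2. Cpd in DMSO via pin tool; 18 h, 37 C. ONE-Glo, 30 min RT, luminescence.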
The nature of experiment [20]: qHTS assay to identify small molecule agonists of the estrogen related receptor (ERR) signaling pathway from Tox21 library (AID 1224849; calls by dose curve; further: on the % scale 0 is the no-effect control and ±100 the full control effect; nearly all actives have a fitted effect of over 15% in size). To be noted: ERR reporter cell line, ONE-Glo luciferase, 18 h; at 92.4 µM (top of the series) unless noted. An outline of the steps: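 ERR cells, 6 h pre-incubation 37 C/5% CO2; cpd in DMSO pinned; 18 h 37 C; ONE-Glo added, 30 min RT; luminescence read. Agonist mode, qHTS.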

The structures appear in SMILES notation. Unmarked numbers belong to inactive results. Results filed as inconclusive are left out. The source made the active and inactive calls. Unless noted, the call rests on the fitted dose curve; in most records, active means well fitted curve in the direction sought with a large enough effect in the repeat runs; inconclusive means weak or mixed curves; inactive means no such curve, though single readings can be large; an effect the other way counts as inactive or inconclusive.

As to `CCCCOCCOCCOCCOCCO`, the Potency result in experiment [1], in experiment [3], in experiment [4], in experiment [5], in [6] and in experiment [7] was “inactive” each time. The Potency result in [8], in experiment [9], in experiment [11], in experiment [12], in experiment [13] and in experiment [14] was “inactive” throughout. In addition, the Potency entry in experiment [15] is “inactive”. The result in experiment [2] was inactive. For the same compound, the max response in experiment [10] is -11.7%.

In the case of `CC[C@@H]1C[C@H](N(Cc2cc(C(F)(F)F)cc(C(F)(F)F)c2)C(C)=O)c2cc(C(F)(F)F)ccc2N1C(=O)OC(C)C`, the Potency result in experiment [1], in [3], in experiment [4], in [6], in experiment [7] and in [8] was “inactive” each time. For the same compound, the Potency result in [9], in experiment [16], in experiment [11], in [17], in experiment [12] and in experiment [13] was “inactive” in each case. Further, the Potency entry in [14], in [18] and in experiment [15] was “inactive” in each case. In addition, the call in experiment [2] was inactive. Besides, the max response in [10] was -22.8%.

Consider `CC(C)c1cccc(C(C)C)c1NC(=O)NS(=O)(=O)c1cc(C(C)(C)O)co1`, for which the Potency result in experiment [1], in experiment [3], in experiment [4], in experiment [5], in experiment [6] and in experiment [7] was “inactive” in each case. The Potency entry in experiment [9], in experiment [16], in [11], in experiment [17], in [12] and in experiment [13] was “inactive” in each case. The Potency result in experiment [14], in [18] and in [15] was “inactive” in each case. Besides, in [2], the outcome was inactive. The max response in [10] is 6.33%.

In the case of `O=C1CCCCCO1`, the Potency result in experiment [1], in experiment [3], in [4], in experiment [5], in [6] and in experiment [7] was “inactive” in each case. Besides, the Potency entry in experiment [8], in experiment [9], in [11], in experiment [17], in [12] and in experiment [13] was “inactive” throughout. The Potency result in experiment [14], in [18] and in experiment [15] was “inactive” each time. For the same compound, the result in [2] was inactive. Also, the max response in experiment [10] was 10.5%.

On to `Nc1nc(CC(=O)O)cs1`, for which the Potency entry in experiment [1], in [4], in experiment [6], in [7], in experiment [8] and in experiment [9] was “inactive” in each case. The Potency entry in experiment [11], in experiment [17], in experiment [12], in experiment [13], in experiment [18] and in experiment [15] was “inactive” throughout. Also, the result in [2] was inactive. The Potency in [19] is 61.3 µM (active). For the same compound, the activity change, positive = activation in experiment [20] is -48.9%.

On to `COC(=O)CSc1cc(N=c2sc(=O)n3n2CCCC3)c(F)cc1Cl`, for which the Potency result in experiment [1], in [3], in experiment [4], in experiment [5], in [6] and in [7] was “inactive” throughout. The Potency entry in [9], in experiment [16], in [17], in experiment [12], in experiment [13] and in experiment [14] was “inactive” in each case. The Potency entry in experiment [15] is “inactive”. Further, the compound was classed as inactive in experiment [2]. In addition, the max response in experiment [10] was 3.98%.

Turning to `Oc1ccc(Sc2ccc(O)cc2)cc1`, the Potency in [1] was 83.9 µM (active); in experiment [5] it was 20.5 µM (active); in experiment [10], 22.9 µM (active). In addition, the compound was called inactive in experiment [2]. The Potency result in [3], in [4], in experiment [6], in experiment [7], in [8] and in experiment [16] was “inactive” each time. Also, the Potency entry in [11], in experiment [17], in experiment [12], in [13], in [14] and in experiment [18] was “inactive” throughout. Also, in experiment [15], the Potency result is “inactive”.

For the origin of these results see PubChem BioAssay (Tox21).
